High-throughput results from PubChem BioAssay.
Pf apPOL inh: Pf-apPOL DNA polymerase inhibition | AID 1794808 | inhibition, % at 10 µM | Recombinant Pf-apPOL, molecular beacon fluorescence, 1.5 h | 210,000 tested, 0.25% active
mHTT CaM bind: mHTT-calmodulin interaction abrogation. inhibition, % at 15 µM. AID 1671202. AlphaScreen His-mHTT/GST-CaM binding, luminescence. 190,000 tested, 3.6% active;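 further: 0% = both proteins with DMSO and 100% = one protein alone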
Target sequence (P42858 whole entry, looked up, stated change not applied): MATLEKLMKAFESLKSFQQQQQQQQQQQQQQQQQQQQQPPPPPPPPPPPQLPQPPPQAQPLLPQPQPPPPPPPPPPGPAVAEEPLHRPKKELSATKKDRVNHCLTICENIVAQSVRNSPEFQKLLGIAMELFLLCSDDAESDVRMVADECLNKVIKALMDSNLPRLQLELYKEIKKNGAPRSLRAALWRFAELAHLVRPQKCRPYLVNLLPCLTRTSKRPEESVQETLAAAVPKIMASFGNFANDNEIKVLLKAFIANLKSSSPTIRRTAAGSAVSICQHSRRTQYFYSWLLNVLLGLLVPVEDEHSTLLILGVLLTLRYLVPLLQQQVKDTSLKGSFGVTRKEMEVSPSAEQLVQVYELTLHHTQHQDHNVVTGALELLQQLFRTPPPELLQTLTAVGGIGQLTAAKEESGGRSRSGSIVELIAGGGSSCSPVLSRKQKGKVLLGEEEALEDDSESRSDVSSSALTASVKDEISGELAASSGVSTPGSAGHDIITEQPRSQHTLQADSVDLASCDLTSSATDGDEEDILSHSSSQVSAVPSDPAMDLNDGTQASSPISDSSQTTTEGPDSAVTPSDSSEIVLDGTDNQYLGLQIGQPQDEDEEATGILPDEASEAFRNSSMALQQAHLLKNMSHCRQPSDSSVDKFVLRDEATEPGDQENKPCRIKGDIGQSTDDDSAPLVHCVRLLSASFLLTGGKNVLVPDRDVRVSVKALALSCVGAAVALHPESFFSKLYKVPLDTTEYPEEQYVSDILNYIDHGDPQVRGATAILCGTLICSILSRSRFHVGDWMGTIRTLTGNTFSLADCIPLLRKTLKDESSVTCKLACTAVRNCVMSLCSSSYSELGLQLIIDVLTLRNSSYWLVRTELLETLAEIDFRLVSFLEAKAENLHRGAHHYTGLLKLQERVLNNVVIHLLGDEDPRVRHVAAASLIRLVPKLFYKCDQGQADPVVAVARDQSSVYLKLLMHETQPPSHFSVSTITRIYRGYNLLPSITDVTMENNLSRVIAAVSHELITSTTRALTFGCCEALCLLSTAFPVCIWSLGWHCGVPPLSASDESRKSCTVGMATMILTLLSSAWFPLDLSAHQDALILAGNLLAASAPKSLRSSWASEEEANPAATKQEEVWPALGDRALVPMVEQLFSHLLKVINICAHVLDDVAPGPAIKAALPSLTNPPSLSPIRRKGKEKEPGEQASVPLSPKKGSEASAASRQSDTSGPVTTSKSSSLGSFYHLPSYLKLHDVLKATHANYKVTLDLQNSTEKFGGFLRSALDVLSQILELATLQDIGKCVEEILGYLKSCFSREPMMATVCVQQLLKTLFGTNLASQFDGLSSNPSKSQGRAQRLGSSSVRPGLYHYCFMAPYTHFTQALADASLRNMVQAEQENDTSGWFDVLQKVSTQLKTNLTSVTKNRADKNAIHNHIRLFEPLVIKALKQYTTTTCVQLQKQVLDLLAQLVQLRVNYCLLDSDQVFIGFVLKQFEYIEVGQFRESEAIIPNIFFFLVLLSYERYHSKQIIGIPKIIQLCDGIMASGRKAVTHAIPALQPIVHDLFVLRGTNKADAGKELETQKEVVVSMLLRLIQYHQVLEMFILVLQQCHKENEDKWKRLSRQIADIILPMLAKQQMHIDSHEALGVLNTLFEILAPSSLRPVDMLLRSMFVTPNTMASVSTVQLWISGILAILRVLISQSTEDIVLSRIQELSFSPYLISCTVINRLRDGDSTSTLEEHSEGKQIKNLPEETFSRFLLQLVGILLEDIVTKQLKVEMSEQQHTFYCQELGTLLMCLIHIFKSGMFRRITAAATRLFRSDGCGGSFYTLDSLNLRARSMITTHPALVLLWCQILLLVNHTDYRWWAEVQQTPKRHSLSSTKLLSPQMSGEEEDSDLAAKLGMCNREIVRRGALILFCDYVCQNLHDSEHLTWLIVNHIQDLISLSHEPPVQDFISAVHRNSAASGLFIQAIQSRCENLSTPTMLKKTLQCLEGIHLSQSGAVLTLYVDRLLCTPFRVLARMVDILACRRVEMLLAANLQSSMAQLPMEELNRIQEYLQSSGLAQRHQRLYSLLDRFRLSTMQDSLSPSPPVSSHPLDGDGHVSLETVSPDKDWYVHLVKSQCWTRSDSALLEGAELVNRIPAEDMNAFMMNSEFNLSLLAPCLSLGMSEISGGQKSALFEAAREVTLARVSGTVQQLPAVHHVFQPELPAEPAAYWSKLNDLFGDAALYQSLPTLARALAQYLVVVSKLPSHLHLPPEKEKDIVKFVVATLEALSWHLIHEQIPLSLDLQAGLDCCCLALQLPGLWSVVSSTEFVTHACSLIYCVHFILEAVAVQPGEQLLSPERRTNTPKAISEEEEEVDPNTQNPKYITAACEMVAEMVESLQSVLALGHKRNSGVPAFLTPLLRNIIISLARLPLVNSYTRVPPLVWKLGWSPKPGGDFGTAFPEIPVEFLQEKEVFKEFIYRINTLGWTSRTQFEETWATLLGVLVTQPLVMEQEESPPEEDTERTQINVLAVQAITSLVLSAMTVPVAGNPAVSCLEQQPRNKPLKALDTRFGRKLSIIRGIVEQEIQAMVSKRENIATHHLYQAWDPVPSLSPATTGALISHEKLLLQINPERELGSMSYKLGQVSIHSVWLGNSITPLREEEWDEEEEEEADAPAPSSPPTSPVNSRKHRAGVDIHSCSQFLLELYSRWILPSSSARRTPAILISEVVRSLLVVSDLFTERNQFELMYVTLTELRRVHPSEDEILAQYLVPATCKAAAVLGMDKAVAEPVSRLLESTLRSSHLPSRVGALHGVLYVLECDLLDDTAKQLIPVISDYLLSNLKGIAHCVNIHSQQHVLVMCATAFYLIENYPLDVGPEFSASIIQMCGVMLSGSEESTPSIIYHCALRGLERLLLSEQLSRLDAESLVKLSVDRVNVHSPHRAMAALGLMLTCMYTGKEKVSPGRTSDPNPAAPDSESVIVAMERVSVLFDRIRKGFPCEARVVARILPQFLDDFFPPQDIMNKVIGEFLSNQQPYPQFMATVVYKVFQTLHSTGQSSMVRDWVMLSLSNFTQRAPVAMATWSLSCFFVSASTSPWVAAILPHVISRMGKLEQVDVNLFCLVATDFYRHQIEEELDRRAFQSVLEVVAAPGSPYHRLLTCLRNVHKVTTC
* marks the source's active call; other numbers are inactive results; x = no result given; + = active, no number. Most compounds without a hit are left out; they make up all but 3.5% or so of the library. No stated cut-off is given here; in the data, active means inhibition above about 50%; inactive means the rest.

SMILES | Pf apPOL inh | mHTT CaM bind
COc1ccccc1NC(=O)c1ccccc1[N+](=O)[O-] | -16 | 5
Cn1nc(C(=O)NCc2ccc(Cl)cc2)c2c1CCN(C(=O)C1CCCCC1)C2 | -1 | 93*
COc1cc(/C=C2/C(=O)N(c3cccc(Br)c3)N=C2C)cc(OC)c1O | -3 | 88*
N#Cc1nc(COc2ccc(Br)cc2)oc1N1CCCCC1 | -3 | 51*
O=C1C=CC(=NS(=O)(=O)c2ccc(Br)cc2)C=C1 | -6 | 24
Clc1ccc(C=Nc2c(-c3ccco3)nc3ccccn23)cc1 | -2 | 55*
COc1ccc(N2CCN(C(=O)c3ccc(Br)cc3)C(C)C2=O)cc1 (stereo not drawn) | -5 | 2
CS(=O)(=O)N(Cc1ccccc1Cl)c1ccc(C(=O)N2CCc3ccccc3C2)cc1 | -1 | 98*
C=CSc1sc(Cl)c(N2CCCCCC2)c1[N+](=O)[O-] | 6 | 43
COc1cccc(S(=O)(=O)N2CCc3nc4cc(-c5ccccc5)[nH]n4c(=O)c3C2)c1 | -4 | 2
COc1cc(/C=C2\SC(=N)N(c3ccc(F)cc3)C2=O)ccc1O | 4 | 9
COc1ccc(C2CC(=O)Oc3cc(OC)ccc32)cc1 (stereo not drawn) | -2 | 0
Cc1cc(C)c2c(COc3ccc4c(=O)c(-c5ccc6c(c5)OCCO6)coc4c3)cc(=O)oc2c1 | -2 | 0
CC(=O)N1CCC2(CC1)N=C(c1ccccc1O)CC(c1ccc(C(C)C)cc1)N2 (stereo not drawn) | -5 | 7
O=CNC(c1ccccc1)c1cccc([N+](=O)[O-])c1 (stereo not drawn) | 0 | 0
Cc1ccc(C)c(Cc2c(C)nc3c(C(=O)NCCc4ccccc4)cnn3c2C)c1 | -3 | 66*
Cc1nc(Nc2ccccn2)sc1C(=O)N1CCc2ccccc2C1 | 1 | 26
Cc1ccc(NC(=O)CN(C)S(=O)(=O)c2ccc3[nH]c4c(c3c2)CCCC4)c(C)c1 | -2 | 47
O=C1C2=C(Nc3[nH]n(-c4ccccc4)c(=O)c3C2c2ccc([N+](=O)[O-])cc2)c2ccccc21 (stereo not drawn) | 1 | 50*
Cc1cccc(C)c1NCN1C(=O)C2CC=CCC2C1=O (stereo not drawn) | 0 | 3
COc1ccccc1CC(=O)N1CCN(c2ccc(-c3ccccn3)nn2)CC1 | -21 | 100*
CCOc1ccc(C(=O)Nc2c3c(nn2-c2cccc(Cl)c2)CSC3)cc1OCC | -3 | 3
O=C(CSC1=NCCS1)NCCSCc1ccco1 | -3 | x
COc1ccc(CN2COc3ccc4c(c3C2)OC(=Cc2ccco2)C4=O)cc1OC | -15 | 53*
Nc1cccc(Oc2ccc3c(c2)C(=O)N(c2ccc(O)cc2)C3=O)c1 | -8 | 16
SMILES | Pf apPOL inh | mHTT CaM bind
O=C(Nc1ccccc1C(=O)NCCc1ccc(Cl)cc1)c1ccc([N+](=O)[O-])o1 | -2 | x
COc1ccc(CC(=O)N2CCC(Cc3nc4cccnc4n3C)C2)cc1Cl (stereo not drawn) | 6 | 15
N#CSCC(=O)N1c2ccccc2Sc2ccc(C(F)(F)F)cc21 | 14 | 3
CS(=O)(=O)N1N=C(c2c(-c3ccccc3)c3cc(Cl)ccc3[nH]c2=O)CC1c1ccccc1 (stereo not drawn) | 0 | 67*
O=C(c1ccc(-c2cccnc2)nc1)N1CCN(c2ccc(Cl)cc2)CC1 | -5 | 0
COc1cccc(NC(=O)C2CCN(c3ncnc4c3nc3n4CCCCC3)CC2)c1 | -3 | 0
Cc1cccc(C(=O)Nc2ccc([N+](=O)[O-])c(NC(=O)c3cccc(C)c3)c2)c1 | 80* | 2
CC(=O)Nc1ccccc1/C=C/c1ccc2c(C)ccc(O)c2n1 | -5 | 12
OC(COCCC12CC3CC(CC(C3)C1)C2)CN1CCN(c2ccccc2)CC1 (stereo not drawn) | 0 | 55*
CC(=O)N(C)CC(=O)N1N=C(c2ccc(F)cc2)CC1c1ccccc1 (stereo not drawn) | 7 | 21
Cc1ccc(C(=O)NCCn2ccc3ccccc32)cc1C | 10 | -3
Cc1cccc2sc(N(CCCN(C)C)C(=O)c3ccccc3Br)nc12 | -4 | 96*
CSc1nnc2c(n1)OC(c1cc3c(cc1Cl)OCO3)N(C(C)=O)c1ccccc1-2 (stereo not drawn) | -13 | 78*
COc1cc(OC)c2c(-c3ccccc3)cc(=O)oc2c1C(CCN1CCCCC1)c1ccc(N(C)C)cc1 (stereo not drawn) | -9 | 100*
CC1CCN(C(=O)c2ccc3c(c2)CC(=O)N3Cc2cccc(F)c2)CC1 | -2 | 57*
Clc1cccc(CN2CCc3nc(N4CCN(c5ccccn5)CC4)ncc3C2)c1 | 0 | 46
CCCN(C)Cc1nc2nc(C)cc(N3CCCCCC3)n2n1 | -7 | 19
Cc1ccc(C(=O)N2CCC3(CC2)NC(=O)c2ccc(F)cc2N3C)c(C)c1 | -2 | 0
COc1cc(/C=C2/SC(c3ccccc3)=NC2=O)cc(Br)c1O | 2 | 96*
COc1ccc(-c2ccc(CN3C(C(C)C)C(=O)N(Cc4cn(CCC5OCCCO5)nn4)CCS3(=O)=O)cc2)cc1OC (stereo not drawn) | 5 | 44
CN(C)c1ccc(Nc2cc(N3CCOCC3)c3noc4c3c2C(=O)c2ccccc2-4)cc1 | -3 | 13
OC(COCC12CC3CC(CC(C3)C1)C2)CN1CCN(c2cccc(Cl)c2)CC1 (stereo not drawn) | -3 | 99*
COc1cc(S(=O)(=O)n2cnc3cc(C)c(C)cc32)c(C)cc1C | -55 | 18
Cc1ccc(S(=O)(=O)Nc2nc(-c3ccccc3)c(-c3ccccc3)o2)cc1 | -6 | 50*
c1ccc(C(c2c[nH]c3ccccc23)c2c[nH]c3ccccc23)nc1 | -10 | 74*
SMILES | Pf apPOL inh | mHTT CaM bind
Cc1ccc(CC(=O)N2CCc3c(c(C(=O)NCc4ccc(Cl)cc4)nn3C)C2)cc1 | -6 | 78*
O=c1c(C=Nc2ccc(Cl)cc2Cl)c(C(F)(F)F)[nH]n1-c1ccc([N+](=O)[O-])cc1 | -1 | 7
Cc1c(Cl)cccc1NC(=O)CN(C)S(=O)(=O)c1ccc2[nH]c3c(c2c1)CCCC3 | -1 | 52*
COCCNC(=O)Cc1ccc(NC(=O)CSCc2ccccc2)cc1 | -5 | -15
Cc1n[nH]c(=O)c2[nH]c(-c3ccncc3)nc12 | x | -8
COc1ccc(-c2cc(C(=O)N3CCCC3c3ccc(C)cc3)on2)cc1 (stereo not drawn) | -2 | -1
C#CCN1C(=O)S/C(=C\c2cn(CC(=O)N3CCOCC3)c3ccccc23)C1=O | -3 | 75*
O=[N+]([O-])c1cccc(-c2nc(S(=O)(=O)c3ccccc3)c(NCc3ccccc3)o2)c1 | 2 | 18
COc1ccc(C2C=C(c3cccc(Br)c3)Nc3nnnn32)cc1OC (stereo not drawn) | 4 | 65*
CC1=C(C(N)=O)C(c2cccnc2)n2ncnc2N1 (stereo not drawn) | -5 | -7
O=C(c1ccc(C(F)(F)F)cc1)N1CCC(=O)N([C@H](COCc2ccc(Cl)cc2)Cc2ccccc2)CC1 | -7 | 100*
COc1ccc(Nc2nc(N)nc(CN3CCCCC3)n2)cc1 | -4 | 0
O=[N+]([O-])c1cc2c(cc1CNc1ccc3c(c1)CCC3)OCO2 | -7 | 81*
CCCCSc1nnc2c(n1)OC(c1ccncc1)Nc1ccccc1-2 (stereo not drawn) | 4 | 8
CC(C)c1ccc(OCC(=O)N(Cc2ccsc2)Cc2ccccn2)cc1 | -5 | -10
CCN(CC)CCC(c1cc(OC)c(OC)c(OC)c1)c1c(OC)cc(OC)c2c(C)cc(=O)oc12 (stereo not drawn) | -13 | 16
O=C(NCCC1=CCCCC1)C(=O)NCCC(O)c1ccoc1 (stereo not drawn) | -3 | 0
O=[N+]([O-])c1cc(C=Nc2c(-c3ccco3)nc3ccccn23)ccc1Cl | 0 | 33
COc1cccc2c1NC(c1ccc(Br)cc1)C1CC=CC21 (stereo not drawn) | 5 | 58*
Cc1ccccc1C(=O)N1CCCC1c1nc(-c2ccccc2C)no1 (stereo not drawn) | 1 | 2
COc1cc(C=Nc2ccc(Cl)c(Cl)c2)ccc1O | 3 | 2
O=[N+]([O-])c1ccc(C2COC(c3ccc(Cl)cc3)O2)cc1 (stereo not drawn) | x | -4
